# PubChem BioAssay AID1259415 (National Center for Advancing Translational Sciences (NCATS), 2018)
# The whole screen tested about 410,000 compounds, of which about 18,000 (4.4%) were called active. Inconclusive results (about 7%) are left out. Rule as the data show it: active = activity change below about -60%; inconclusive = no clear call, values can overlap the other calls; inactive = above about -39%. For the sample, actives were picked, then their nearest neighbours and some compounds at random.
# Assay: qHTS Assay for inhibitors of the human cytomegalovirus (HCMV)
# Conditions: HFF cells, HCMV-luciferase reporter, 72 h; at 57.5 µM; stronger effect = lower value
# Procedure, shortened: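 Screen run at 2 compound doses on HFFs infected with reporter HCMV, MOI 1 PFU/cell. Luciferase activity from cell lysates at 72 h post infection gave inhibition relative to buffer-only and Salinomycin wells.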
# % is scaled to controls: 0 for no effect and ±100 for the full control effect.
row,SMILES,"activity change, negative = inhibition"
1,COc1ccc(CCNC(=O)c2cn(C)c3ccc(S(=O)(=O)N(C)C4CCCCC4)cc3c2=O)cc1OC,7.75% (inactive)
2,Cc1cc(C(=O)NC2CC(C)(C)Cc3c2cnn3-c2ccccc2)n[nH]1 (configuration not stated),-4.62% (inactive)
3,NC1=NC(=O)C(Cc2cccc(Cl)c2)S1 (configuration not stated),4.67% (inactive)
4,FC(F)(F)c1cc(Nc2nc3ccccc3c3nncn23)ccc1Cl,-13.6% (inactive)
5,Cc1cccc(NC(=O)CSc2nc(-c3ccco3)cc(C(F)(F)F)n2)c1C,1.83% (inactive)
6,CCn1cc(CN2CCC(C(=O)Nc3cccc(-c4cccc(Cl)c4)c3)CC2)cn1,-97.6% (active)
7,COC(=O)CC1Oc2ccccc2-n2cc(-c3ccccc3)nc21 (configuration not stated),-14.2% (inactive)
8,COc1cccc(CNCCSc2nnnn2C)c1OCc1ccccc1Cl,-75.4% (active)
9,CCn1cc(C(=O)N(C)Cc2ccccc2)c(=O)c2cc(S(=O)(=O)N3CCCCCC3)ccc21,4.41% (inactive)
10,COc1ccc(Cc2nc3ccc(C(=O)NCc4ccccc4C)cc3o2)cc1,-89.9% (active)
11,CC(C)(C)c1ccccc1NC(=O)CN1C(=O)NC2(CCCC2)C1=O,19.2% (inactive)
12,C=CCSc1nnc(Cn2c(=O)sc3ccccc32)n1C,-2.22% (inactive)
13,CCOC1=C2[C@@H](CN(S(=O)(=O)c3ccc(C)cc3)[C@H]2c2ccccc2F)[C@H]2C(=O)N(Cc3ccccc3)C(=O)[C@H]2C1,-19.7% (inactive)
14,CCC(=O)N1CCc2cc(S(=O)(=O)NC(Cc3ccccc3)C(=O)NCc3ccccc3)ccc21 (configuration not stated),-22.7% (inactive)
15,CC(=O)c1ccc(NC(=O)CCNS(=O)(=O)c2cc(Br)cnc2N)cc1,31.8% (inactive)
16,Cc1ccc(O)c(-c2cc(C(=O)NCc3ccccc3)[nH]n2)c1,1.75% (inactive)
17,Cc1ccc2ncc(C(=O)Nc3ccc(OC(F)(F)F)cc3)c(=O)n2c1,19.1% (inactive)
18,Cc1ccc(C(C(=O)NCC2CCCO2)N(C(=O)c2snc(C(N)=O)c2N)c2ccc(C(C)C)cc2)o1 (configuration not stated),-9.39% (inactive)
19,CCOc1ccccc1N(CC(=O)NC1CCCCC1)C(=O)CCCC(=O)Nc1ccccn1,-7.08% (inactive)

row,SMILES,"activity change, negative = inhibition"
1,CCCCNS(=O)(=O)CCNCc1ccccc1OC,-20.1% (inactive)
2,CCN(Cc1ccccc1)Cc1c(O)ccc2c(=O)c(-c3ccc(Cl)cc3Cl)coc12,1.81% (inactive)
3,CCOc1ccc(NC(=O)c2cc3c(=O)n(Cc4cccs4)ccc3nc2C)cc1,-12.4% (inactive)
4,O=C(NN1C(=O)C2C3C=CC(C4CC34)C2C1=O)c1ccc(Cl)cc1 (configuration not stated),11.6% (inactive)
5,CCCCCn1c(=O)[nH]c2cc(C(=O)NCCN(C)CCCC)ccc2c1=O,-33.3% (inactive)
6,COCc1c(C(=O)N/N=C/C2CC=CCC2)nnn1-c1nonc1N (configuration not stated),65.4% (inactive)
7,O=[N+]([O-])c1cc(S(=O)(=O)Nc2cccc(Cl)c2)ccc1N=Nc1c(O)[nH]c2ccccc12,-78.2% (active)
8,Cc1ccc(-n2nc3c(c2NC(=O)CCC2CCCCC2)CS(=O)C3)cc1 (configuration not stated),-68.2% (active)
9,O=C(C(=O)N1CCN(c2ccccc2)CC1)c1ccc2c(c1)OCO2,-64.4% (active)
10,CCCN(CCC)CCCNC(=O)Cn1ncc2c3ccccc3n(Cc3ccccc3)c2c1=O,-11.9% (inactive)
11,Cn1c(N)c(C(=O)COC(=O)COc2ccc(Cl)cc2)c(=O)n(C)c1=O,-16.9% (inactive)
12,Cc1ccc(S(=O)(=O)N(C)C)cc1NC(=O)COC(=O)c1c(C)noc1C,-108% (active)
13,COC(=O)c1ccccc1NS(=O)(=O)c1ccc2c(c1)CCCN2C(C)=O,-2.94% (inactive)
14,COc1ccccc1NC(=O)c1oc2ccccc2c1NC(=O)C(C)C,0.436% (inactive)
15,CCCN1CCN(CCCNC(=O)c2ccc3nc(Cc4ccccc4)oc3c2)CC1,8.36% (inactive)
16,CCSc1nsc(NC(=O)Nc2cccc(C(C)=O)c2)n1,-74.9% (active)
17,Cc1c(C(=O)N2CCCC2)oc2c1-c1nn(CC(=O)NCc3ccc(OC(C)C)cc3)cc1CC2,-68.3% (active)
18,COc1cccc(NC(=O)Nc2ccc3c(c2)N(C)C(=O)c2ccccc2S3)c1,-33.9% (inactive)
19,O=C(NCCCN1CCCC1=O)c1ccc(S(=O)(=O)Nc2ccccc2)cc1,-28.4% (inactive)

row,SMILES,"activity change, negative = inhibition"
1,CCOc1cccc(C(=O)Nc2nnc(S(=O)(=O)N(C)c3ccc(C)cc3)s2)c1,-25.8% (inactive)
2,COc1ccc(NC(=O)CN2C(=O)C(c3ccccc3)=NC23CCCCCC3)cc1OC,-13.9% (inactive)
3,CCOC(=O)c1c(NC(=O)c2ccc(S(=O)(=O)N(CC)CC)cc2)sc2c1CCCCC2,49.3% (inactive)
4,COc1ccc(CN2C(=O)CN=C2Nc2ccc(C)cc2C)cc1,1.11% (inactive)
5,CCOC(=O)c1cccc(NS(=O)(=O)c2cc(-c3cnc(C)o3)ccc2OC)c1,-8.81% (inactive)
6,CC(=O)N1CCSc2ccc(S(=O)(=O)N3CCC(C)CC3)cc21,-33.3% (inactive)
7,Cc1cc(C)c(NC(=O)CCc2c(C)nc3c(c(C)nn3C(C)(C)C)c2C)c(C)c1,3.32% (inactive)
8,O=C(COC(=O)CCc1nc2ccccc2c(=O)[nH]1)Nc1ccc(N2CCOCC2)cc1,-20.5% (inactive)
9,CCC(=O)Nc1cccc(NC(=O)CSc2nnc(-c3ccc(NS(C)(=O)=O)cc3)n2C)c1,-2.35% (inactive)
10,COC(=O)c1c(-c2ccsc2)oc2ccc(-c3cc(OC)c(OC)c(OC)c3)cc12,8.37% (inactive)
11,COc1cc([C@H](Cc2ccccc2)NC(C)=O)oc(=O)c1,-10.1% (inactive)
12,CCC(=O)Nc1ccc(C)cc1-c1nc2ccccc2n(Cc2ccccc2)c1=O,13.6% (inactive)
13,Cc1ccc(-c2cc(C(F)(F)F)c(C#N)c(SCC(=O)Nc3ccccc3)n2)cc1,1.85% (inactive)
14,O=C(CCl)Nc1cccc(CP(=O)(c2ccccc2)c2ccccc2)c1,-108% (active)
15,CCCCN(CC)C(=O)CN(C)S(=O)(=O)c1cccc2nsnc12,0.246% (inactive)
16,Cc1nc(-c2ccc([N+](=O)[O-])cc2)c(-c2ccccc2)o1,-90.1% (active)
17,CCCCOc1ccc(CSC(=N)N)cc1[N+](=O)[O-],-63.8% (active)
18,Cc1ccc(-c2nnn(CC(=O)N(Cc3ccco3)C(C(=O)NC(C)(C)C)c3ccncc3)n2)o1 (configuration not stated),9.51% (inactive)
19,Cc1cc(C)cc(Nc2ncnc3onc(-c4ccc(F)cc4)c23)c1,-23.4% (inactive)
